From PubChem
ROMK mod = human ROMK K+ channel modulation, primary screen | B-score at 10 µM | Tet-inducible ROMK, thallium flux fluorescence; actives lie on both sides | AID 1918 | P48048 | actives 2% (n = 130,000);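 active = signal ratio slope over the read window, or its plate-corrected B-score, at least 3 SD from the plate mean, either direction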;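 also: B-score of the F/F0 ratio slope over 7 to 12 s after thallium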
Insulin prom up = MIN6 insulin promoter up-regulation | actives 0.3% (n = 190,000) | MIN6 insulin promoter-GFP reporter, high-content imaging; hits give high values | z-score at 5 µM;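 active = z-score above 3 at 5 µM with at least 500 cells counted in the well; inconclusive = wells under 500 cells, flagged as cytotoxic or low count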
Insulin prom inh = TRM-6 insulin promoter activity inhibition; inhibition, % at 2 µM; actives 0.9% (n = 130,000); TRM-6 cells (human fetal islet line), insulin promoter-eGFP reporter, imaging; reporter expression induced with tamoxifen;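 active = inhibition above the mean plus 3 SD, with well images judged a real hit on visual review, cut at about 60% in these data, passing the limit was not always enough; inconclusive = inhibition over the cutoff but images rejected on review; inactive = inhibition not above the cutoff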
L major viab = reduces viability of Leishmania major promastigotes; resazurin fluorescence viability; inhibition, % at 10 µM; actives 9% (n = 200,000); in the data active = inhibition above about 50%;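 also: promastigotes grown with compound for 44 hours at 28 °C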
Cl transport mod = modulates chloride dependent transport by human KCC2 | actives 2.2% (n = 190,000) | B-score of Tl+ flux slope (higher = more flux/activation; lower = inhibition) at 10 µM | KCC2 cells, thallium flux FluoZin-2 fluorescence | Q9H2X9 | AID 1456;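 active = thallium flux slope and its plate-corrected score both differing from the plate sample mean at a set confidence after two filtering rounds, in either direction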;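 also: slope of fluorescence scaled to starting intensity during 10 to 20 s after thallium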
WT yeast gro inh = growth inhibition of WT yeast, mitochondrial fusion screen | AID 1362 | actives 2.1% (n = 190,000) | inhibition, % at 10 µM | mitochondrial fusion phenotypic screen, WT strain; in the data active = inhibition above about 58%; tested in S. cerevisiae
* hit, by the source's call; i = inactive; ? = inconclusive; nt = no result shown. Only some compounds are listed: those with a hit (about 12% of all), similar ones and a draw of the others.

SMILES	ROMK mod	Insulin prom up	Insulin prom inh	L major viab	Cl transport mod	WT yeast gro inh
O=C(CCCc1c[nH]c2ccccc12)NCC1COc2ccccc2O1 (stereo not given)	-2.2	-0.28	nt	55*	-1.8	14
Cc1cc2nc3n(c2cc1C)CC1CC(C(=O)NCCc2cccs2)N(C)C31 (stereo not given)	nt	-0.52	nt	nt	-0.84	nt
CCn1cc(C2=NCCO2)c2ccccc21	nt	0.34	nt	-7	-0.0027	9
CCOC(=O)C1CCN(c2cc(C)nc3ccc(OC)cc23)CC1	-0.81	-0.04	18	4	-0.43	-37
COc1ccc2[nH]c(=O)c(CN(Cc3ccco3)Cc3nnnn3Cc3ccccc3)cc2c1	nt	2.1	-39	1	0.042	21
COc1ccccc1C1CC(c2ccccc2)=NN1S(=O)(=O)c1ccccc1 (stereo not given)	nt	0.08	nt	nt	0.31	nt
Cc1ccccc1-n1nc(C)c2cc(C(=O)N3CCN(S(=O)(=O)c4ccc(Cl)cc4)CC3)sc21	nt	-0.78	26	38	0.45	10
O=C(NCCCN1CCN(c2cccc(Cl)c2)CC1)c1ccc(N2CCCC2=O)cc1	nt	0.09	4	97*	0.034	7
CCn1nc(C)c(/C=C/C(=O)Nc2ccc(C)cc2C)c1C	nt	0.59	-3	35	0.85	-6
CC(=O)Nc1ccc(C(=O)OCc2ccc(F)cc2)cc1	-0.95	nt	10	-4	-2.2	31
Cc1nc(/C=C\C(=O)O)c2cc(C)oc2n1	-0.1	-0.06	nt	-8	0.044	-9
CCOC(=O)CSc1nnc(CNC(=O)c2cccc(C)c2)n1-c1ccccc1OC	nt	-0.65	45	-4	0.025	35
C#CCSc1nnc(CSc2nc3ccccc3s2)n1-c1ccccc1	nt	-1.4	-436	50*	-2.9	29
Cc1cc(Cl)ccc1C(=O)C1CCCN(C(=O)c2ccoc2)C1 (stereo not given)	-0.75	-0.97	nt	1	nt	14
O=S(=O)(c1ccccc1)N1N=C(c2ccccc2)CC1c1ccccc1 (stereo not given)	-1.5	-0.57	nt	15	0.048	80*
CCOC(=O)c1sc2ncn(C(CC)C(=O)OCC)c(=O)c2c1C (stereo not given)	nt	0.26	nt	99*	-0.26	23
Cc1cc(C)c(C#N)c(Oc2ccc(O)cc2)n1	nt	1.1	-114	27	0.78	-4
O=C(CCNS(=O)(=O)c1ccc(Br)s1)Nc1ccc(Cl)cc1	0.28	0.12	-26	81*	-0.89	18
CCOC(=O)c1[nH]n(-c2ccc(Cl)cc2)c(=O)c1C	-0.013	0.53	19	52*	0.41	2
CCOc1ccc(/C=C/C2=Cc3c(sc(NC(=O)CSc4n[nH]c(N)n4)c3C#N)C(C)(C)C2)cc1	nt	-0.26	-51	100*	0.55	11
CCOC(=O)c1c(NC(=O)CSc2ncnc3ccccc23)sc(C)c1C	nt	1.1	-11	77*	-1.1	-17
OC1(c2cccc(C(F)(F)F)c2)CCN(Cc2nnnn2Cc2ccccc2)CC1	0.36	-0.03	nt	18	-0.51	1
Cc1cccc(N2CCN(c3ccc(N4C(=O)CCCC4=O)cc3[N+](=O)[O-])CC2)c1C	-0.33	0.31	-4	58*	-0.074	8
O=S(=O)(Nc1nc2ccccc2s1)c1ccc(Cl)s1	nt	nt	-14	-1	-1.1	-12
O=C(NC1CC1)c1ccc2c(c1)C1C3CCC(C3)C1C(c1ccccc1)N2 (stereo not given)	-1.3	-0.22	nt	36	-0.13	71*
SMILES	ROMK mod	Insulin prom up	Insulin prom inh	L major viab	Cl transport mod	WT yeast gro inh
CCCCCCc1cc2cc(-c3nnc(-c4cc(OC)c(OC)c(OC)c4)o3)c(=O)oc2cc1O	nt	10*	33	-5	i	-19
Cc1ccc(C)c(NC(=S)NNC(=O)c2ccco2)c1	0.22	nt	37	-2	-0.077	-6
CNC(=O)NC(=O)COC(=O)c1n[nH]c2ccccc12	nt	0.03	nt	nt	0.079	nt
Cc1cc(OCC(O)CN2CCN(C)CC2)ccc1C(C)C (stereo not given)	-0.033	-1.6	nt	90*	0.57	2
O=C(NCc1ccc2c(c1)OCO2)C1CCN(c2ccc(S(=O)(=O)N3CCCC3)cc2)CC1	nt	0.34	-36	97*	-0.96	-3
COCCOC(=O)C1=C(N)OC2=C(C(=O)CC(C)(C)C2)C1c1ccncc1 (stereo not given)	-0.8	-0.37	nt	-3	1.2	-6
CC1N(C)c2cc(NC(=O)c3cccs3)c(P(=O)(Nc3ccc([N+](=O)[O-])cc3)N3CCOCC3)cc2C1(C)C (stereo not given)	-0.77	-1.7	nt	59*	-0.56	4
COc1cc(/C=N/N=C(N)N)ccc1OCc1ccc(Cl)cc1	-1.2	-4.3	nt	101*	0.028	-13
O=C(NC1CCCc2ccccc21)C1CCN(S(=O)(=O)c2cccc(C(F)(F)F)c2)CC1 (stereo not given)	nt	0.04	-63	15	0.29	6
Cc1ccccc1-c1noc(C23CC4CC(CC(C4)C2)C3)n1	nt	-0.5	-77	-2	nt	81*
O=C(Nc1ccccc1)c1ccc(-c2ccc(Br)cc2)o1	-0.41	nt	-206	26	-0.045	74*
CC(C)(C)c1ccc(NC(=O)COC(=O)CCN2C(=O)c3cccc([N+](=O)[O-])c3C2=O)cc1	nt	0.37	9	0	-0.063	-10
CCOC(=O)C1CCCN(c2c(C(=O)c3ccccc3)cnc3ccccc23)C1 (stereo not given)	-0.88	-0.16	4	51*	-2.4	59*
CC12CC3(C)CC(C)(C1)CC(C(=O)NC(=S)N1CCOCC1)(C2)C3	nt	0.33	-50	-1	9.4*	5
COc1ccccc1C(C)NCC(=O)Nc1ccccc1C(F)(F)F (stereo not given)	-1.3	0.32	-27	60*	1.2	2
COc1cc(CNCCc2ccccc2)ccc1OCC(=O)NC(C)(C)C	nt	nt	0	99*	0	12
COc1ccc(-c2csc(-c3ccccc3)n2)c(OC)c1	0.48	0.78	nt	-8	-0.03	73*
O=C(Nc1ccc(Oc2cccc3ccccc23)cc1)c1ccco1	nt	0.34	-14	12	-1.6	79*
Fc1ccccc1NC(=S)Nc1ccc(Br)cc1	nt	-0.74	nt	7	1.2	62*
Cc1cc(N2CCN(C)CC2)nc2ccc(NC(=O)c3cccnc3Cl)cc12	-0.29	-0.36	32	99*	-0.005	-1
CCCc1cc(=O)[nH]c(SCC(=O)c2ccc3c(c2)OCCO3)n1	0.78	0.17	-30	61*	-0.37	-21
O=S(=O)(c1ccc2c(c1)OCCO2)N1CCN(Cc2ccccc2)CC1	-0.38	-0.61	-19	5	-1.1	10
C=C(C)CNC(=S)Nc1cccc2cnccc12	nt	1.4	nt	-4	1.4	-7
COc1cccc(OCC(O)CN2C(C)CCCC2C)c1 (stereo not given)	nt	-0.41	3	4	0.035	-11
